Hits are enriched below; roughly 11% of the tested compounds scored in any of these assays.
ALDH1A1 block: qHTS Assay for Inhibitors of Aldehyde Dehydrogenase 1 (ALDH1A1). Aldehyde dehydrogenase 1A1 (Homo sapiens), P00352. Purified ALDH1A1, NADH fluorescence, propionaldehyde substrate. Potency, µM (doses to about 75.3 µM), without a hit: at the top dose activity, negative = inhibition, most hits filed as inhibitors. 220,000 compounds, 7.3% hits. AID 1030, 2008; active = well fitted inhibition curve with a large enough effect, not every such curve was filed as active; inconclusive = small, poorly fitted or top-dose-only effect, or another doubt; inactive = no such curve, though single readings can be large or run the other way;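 note: potency is the fitted concentration of half-maximal effect; plate controls were no enzyme wells and a reference inhibitor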
HPGD block: qHTS Assay for Inhibitors of HPGD (15-Hydroxyprostaglandin Dehydrogenase). 15-hydroxyprostaglandin dehydrogenase [NAD(+)] (Homo sapiens), P15428. purified HPGD, NADH fluorescence kinetic, PGE2 substrate. Potency, µM, for inactives: at the highest dose activity change, negative = inhibition, usual class: inhibitors. 150,000 compounds, 4.3% hits; active = well fitted inhibition curve with a large enough effect, not every such curve was filed as active; inconclusive = small, poorly fitted or top-dose-only effect, or another doubt; inactive = no such curve, though single readings can be large or run the other way; note: potency is the fitted concentration of half-maximal effect; % is set by controls: 0 for no effect and ±100 for the full control effect
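NADH formation kinetics: reaction with 30 uM PGE2 and 1 mM NAD+ (final), 20 nM enzyme, Tris-HCl pH 8 with Tween 20, after 15 min compound preincubation at room temperature. Fluorescence change, last versus first of five reads.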
PNC inhibitor: High Content Assay for Compounds that inhibit the Assembly of the Perinucleolar Compartment; AID 2417, 2010; activity change (PNC), negative = inhibition, % at 10 µM; 140,000 compounds, 3.1% hits; PC3M PTB-GFP, PNC prevalence imaging, 16 h; active compounds read low;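 active = readout at or below -70, meaning at least 70% loss of cells showing the perinucleolar compartment, a nuclear body marking cancer cells; inconclusive = readout between -30 and a set limit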;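 note: plate controls were DMSO wells for no effect and camptothecin positive control wells for full effect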
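Compounds are pinned in duplicate onto adhered PC3M cells stably expressing GFP-tagged PTB and incubated 16 h at 37 C. Cells are then fixed, nuclei stained with Hoechst, and PNC-positive cells counted.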
GoLoco inh red: qHTS Assay for Inhibitors of RGS12 GoLoco Motif Activity (Red Fluorophore). Guanine nucleotide-binding protein G(i) subunit alpha-1 (Homo sapiens), P63096. Gai1:RGS12 GoLoco peptide FP, rhodamine, 10 min. Potency, µM (highest dose often 61.6 µM), for inactives: at the highest dose activity, negative = inhibition, hits mostly inhibitors. 230,000 compounds, 0.44% hits. AID 880, 2007; active = well fitted inhibition curve with a large enough effect, not every such curve was filed as active; inactive = no such curve, though single readings can be large or run the other way; note: potency is the fitted concentration of half-maximal effect; % is set by controls: 0 for no effect and ±100 for the full control effect; nearly all actives have a fitted effect of over 30% in size
Target sequence (P63096 whole entry, looked up): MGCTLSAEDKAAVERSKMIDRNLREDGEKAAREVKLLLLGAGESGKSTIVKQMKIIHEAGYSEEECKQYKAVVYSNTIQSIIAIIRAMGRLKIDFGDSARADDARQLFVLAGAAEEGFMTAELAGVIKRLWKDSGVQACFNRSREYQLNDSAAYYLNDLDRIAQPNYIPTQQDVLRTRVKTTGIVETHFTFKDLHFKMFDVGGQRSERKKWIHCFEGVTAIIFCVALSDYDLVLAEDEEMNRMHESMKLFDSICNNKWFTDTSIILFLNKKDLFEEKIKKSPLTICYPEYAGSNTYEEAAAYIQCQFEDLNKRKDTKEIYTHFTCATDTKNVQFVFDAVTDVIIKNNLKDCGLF
HTT ATP protect: qHTS Multiplex Assay to Identify Dual Action Probes in a Cell Model of Huntington: Cytoprotection (ATP); Potency, µM (highest dose often 56.4 µM), for inactives: cytoprotection (ATP increase), most hits filed as activators; PC12 HTT-Q103 induced, cytoprotection, ATP luminescence, 40 h; AID 1471, 2008; 230,000 compounds, 0.14% hits; note: potency is the fitted concentration of half-maximal effect; % of control where 0% means no effect; nearly all actives have a fitted effect of over 45% in size
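Quantitative HTS on tebufenozide-induced (100 nM) PC12 cells expressing HTTQ103 exon 1–GFP; compounds tested as a concentration series; survival measured via cellular ATP.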
HTT aggregate: qHTS Multiplex Assay to Identify Dual Action Probes in a Cell Model of Huntington: Aggregate Formation (GFP); PC12 HttQ103-GFP aggregates, Acumen cytometry, 40 h; 220,000 compounds, 1.1% hits; AID 1688, 2009; Potency, µM (top dose mostly 46.1 µM), for the others: at the highest dose activity change, negative = inhibition, actives largely listed as inhibitors; note: potency is the fitted concentration of half-maximal effect; % is set by controls: 0 for no effect and ±100 for the full control effect; nearly all actives have a fitted effect of over 60% in size
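PC12 cells stably carrying ecdysone-inducible HTT exon 1 Q103–GFP were induced with tebufenozide (100 nM final) and treated with library compounds in titration. GFP aggregates in lysates were counted by laser scanning cytometry.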
* hit, by the source's call; ? = inconclusive; / = not tested or not shown; [ ] = dose if it differs, or a comment. Unless noted, calls come from the whole dose curve; as a rule, active = well fitted curve in the direction sought with a large enough effect; inconclusive = small, poorly fitted or top-dose-only effect, or another doubt; inactive = no such curve, though single readings can be large; an effect the other way counts as inactive or inconclusive.

SMILES	ALDH1A1 block	HPGD block	PNC inhibitor	GoLoco inh red	HTT ATP protect	HTT aggregate
O=C(Nc1ccc([N+](=O)[O-])cc1)Nc1ccc(Cl)cc1F	8.8%	/	/	35.5%	/	?
COc1ccccc1Cc1noc(COc2cccc(C)c2C)n1	2.5%	-7.4%	-135.3*	-9.9%	-0.2%[0.074 µM]	-21.0%
COc1ccc(NC2CCN(C3CC(=O)N(c4ccc(F)c(Cl)c4)C3=O)CC2)cc1 (stereo not given)	1.12µM*	?	-19.8	-34.0%	0.9%	10.8%
CC(=O)N(CCC(c1ccccc1)c1ccco1)Cc1cccs1 (stereo not given)	1.41µM*	28.2µM*	-7.1	126.6%	-6.3%	?
c1ccc(Nc2nc(NCC3CCCO3)c3ccccc3n2)cc1 (stereo not given)	?	/	/	10.4%	-23.3%	?
COc1ccccc1NC(=O)C/C(C)=N/NC(=O)COc1c(Br)cc(Br)cc1OC	7.94µM*	/	/	5.9%	-34.0%	?
Cc1cc(NC(=S)Nc2cccnc2)ccc1Br	22.4µM*	/	/	6.7%	-14.1%	-22.5%
Cc1ccc2[nH]cc(C(=O)NCc3cccs3)c(=O)c2c1	15.8µM*	-7.9%	?	7.9%	-7.0%[1.9 µM]	-15.5%
COc1ccc(OCc2nnc(SC3CCOC3=O)n2-c2ccccc2)cc1 (stereo not given)	7.9%	-2.1%	?	-11.3%	-1.3%	-1.5%
COc1ccc(/C=N/N=C2\SC(CC(=O)O)C(=O)N2c2ccccc2)cc1 (stereo not given)	20µM*	-14.2%	53.0	18.6%	19.2%[10 µM]	-2.4%
Cc1cccc(CSc2nc(N)c(C#N)c(-c3cccs3)c2C#N)c1	?	?	-21.8	2.9%	-14.6%[10 µM]	?
Cc1cc(NC(=O)c2ccccc2)c(Cl)cc1N	/	/	/	-0.6%	17.4%[10 µM]	-26.9%[9.22 µM]
Cc1ccccc1OCc1nc2ccccc2c(=O)n1/N=C/c1ccco1	?	-9.0%	?	2.7%	-25.4%[10 µM]	22.4µM*
O=C(Cn1[nH]c(=O)c2ccccc2c1=O)NC1CCCCCC1	-4.9%	-2.4%	-85.7*	0.6%	6.4%	-1.1%
CC1=CC(C)(C)N(C(=O)CCl)c2ccccc21	?	/	/	66.5%	-7.8%[10 µM]	-1.2%[9.22 µM]
CCOC(=O)c1[nH]c(CSc2nnnn2-c2ccccc2C)c(C(=O)OCC)c1C	3.55µM*	3.4%	?	35.5%	-21.2%	-12.9%
CC(C)=NOc1cc(NC(=O)CCl)cc([N+](=O)[O-])c1	0.178µM*	-9.6%	20.4	-10.5%	/	3.16µM*
Cc1cc2c(c(=O)n1CCN(C)C)C(c1ccncc1)C(C#N)=C(N)O2 (stereo not given)	6.1%	-4.0%	-11.1	7.0%	-14.3%[0.074 µM]	-3.6%
COc1ccc(C2CC(=O)c3c([nH]c(C(=O)OC(C)C)c3C)C2)cc1OC (stereo not given)	5.3%	-15.6%	32.9	-3.5%	/	3.4%
CCN1C(=O)/C(=C2\C=Cc3cc(C)ccc3N2CC)OC1=S	3.2%	-10.3%	?	23.8%	12.1%[10 µM]	3.7%
CCOC(=O)c1cc(CC)sc1/N=C/C1C(=O)CC(C)(C)CC1=O	11.2µM*	-4.4%	?	2.9%	-24.4%[10 µM]	31.1%
O=C(Nc1cccc2ncccc12)C(c1ccccc1)c1ccccc1	?	/	/	-6.2%	-34.0%[10 µM]	0.0%
COCCn1c(=O)c(-c2cccc(C#N)c2)nc2cnc(N3CCOCC3)nc21	?	/	/	20µM*	20.9%	/
COc1ccc(Nc2ccc(N3C(=O)CCCC3=O)cc2[N+](=O)[O-])c(OC)c1	1.4%	-15.7%	?	3.8%	/	-4.8%
O=C(NNC(=S)Nc1ccc(Cl)cc1)c1ccccc1OC(F)F	20µM*	-14.4%	18.3	-0.5%	/	12.6µM*
